Results from the supplement of paper PMC10849652.
Of roughly 7,900 targets only a part is listed; those with a hit were picked by preference. About 0.6% of all pairs of compound and target were hits.

How the values were obtained:
Assay in all cases: log2 fold change, soluble protein after heating vs DMSO (PISA); higher = thermal stabilisation; K562 cells, 10 uM, 30 min; active = over 0.2 and 3.5 SD of the protein, either way, in both replicates (recomputed)
[1] = compound: C1=CC=C(C=C1)[C@H](COC2=CC3=C(C=C2)NC(=O)N3)NC(=O)C4=CC=CN(C4=O)CC5=CC(=C(C=C5)F)F
Outline: (§1)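 Thermal stability values are relative to control samples and come from duplicates. They are expressed as log2 fold changes. For measurement, K562 cells (2×10^6 cells/mL) received 10 μM compound for 30 min, and aliquots were heated for 3 min over 48°C-58°C, pooled, and extracted at 4°C in PBS with 0.5% NP-40. Soluble protein, the supernatant after 21,000xg for 90 min, was quantified by TMTpro 16plex LC-MS/MS with equalised channel sums.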

[2] = compound: CC1=C(SC2=C1C(=N[C@H](C3=NN=C(N32)C)CC(=O)N)C4=CC=C(C=C4)Cl)C
Outline: as §1

[3] = compound: CC1=C2C(=CC=C1)N=C(N(C2=O)C3=CC=CC=C3C)CN4C=NC5=C(N=CN=C54)N
Outline: as §1

[4] = compound: Cc1sc2c(c1C)C(c1ccc(Cl)cc1)=N[C@@H](CC(=O)OC(C)(C)C)c1nnc(C)n1-2
Outline: as §1

[5] = compound: c1ccc([C@@H]2C[C@H]2NC2CCNCC2)cc1
Outline: as §1

Measured: log2 fold change

EEF1AKNMT (UniProt Q8N6R0)
UniProt Q8N6R0, sequence (Q8N6R0 whole entry, looked up): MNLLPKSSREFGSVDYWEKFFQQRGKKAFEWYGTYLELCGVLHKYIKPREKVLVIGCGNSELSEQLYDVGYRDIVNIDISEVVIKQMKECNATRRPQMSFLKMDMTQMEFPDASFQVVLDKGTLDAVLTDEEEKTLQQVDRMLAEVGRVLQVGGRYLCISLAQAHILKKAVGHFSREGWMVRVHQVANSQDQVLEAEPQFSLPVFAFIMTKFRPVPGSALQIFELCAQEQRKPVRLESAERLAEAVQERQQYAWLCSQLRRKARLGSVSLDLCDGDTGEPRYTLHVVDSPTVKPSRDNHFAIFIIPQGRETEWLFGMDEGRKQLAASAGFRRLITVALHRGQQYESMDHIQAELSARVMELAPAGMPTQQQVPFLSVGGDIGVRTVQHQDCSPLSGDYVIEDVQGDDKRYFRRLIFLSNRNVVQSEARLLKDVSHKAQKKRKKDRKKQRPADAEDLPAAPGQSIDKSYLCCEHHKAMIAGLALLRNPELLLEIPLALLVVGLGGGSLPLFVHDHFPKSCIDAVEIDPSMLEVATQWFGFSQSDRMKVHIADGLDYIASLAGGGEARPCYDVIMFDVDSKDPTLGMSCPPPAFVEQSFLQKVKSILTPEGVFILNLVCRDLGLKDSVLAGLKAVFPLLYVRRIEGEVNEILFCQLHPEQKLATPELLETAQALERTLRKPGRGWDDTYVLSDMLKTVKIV
inactive: [1] -0.146 | [2] 0.049 | [3] 0.121 | [4] 0.028 | [5] -0.063

DDOST (UniProt P39656)
UniProt P39656, sequence (P39656 whole entry, looked up): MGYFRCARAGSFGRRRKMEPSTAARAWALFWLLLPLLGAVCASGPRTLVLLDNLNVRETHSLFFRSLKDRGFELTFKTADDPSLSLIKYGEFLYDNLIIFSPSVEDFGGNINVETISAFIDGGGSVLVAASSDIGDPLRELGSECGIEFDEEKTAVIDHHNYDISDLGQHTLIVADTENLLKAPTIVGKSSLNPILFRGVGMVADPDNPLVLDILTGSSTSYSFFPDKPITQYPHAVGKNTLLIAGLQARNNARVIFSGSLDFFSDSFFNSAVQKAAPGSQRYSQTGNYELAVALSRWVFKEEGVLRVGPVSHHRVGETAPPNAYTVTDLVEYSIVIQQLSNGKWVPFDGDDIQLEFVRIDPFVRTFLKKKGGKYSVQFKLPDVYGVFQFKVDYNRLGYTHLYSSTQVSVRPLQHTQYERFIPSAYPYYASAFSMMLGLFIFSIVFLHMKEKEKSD
inactive: [1] 0.018 | [2] -0.009 | [3] -0.078 | [4] -0.022 | [5] 0

EDEM2 (UniProt Q9BV94)
UniProt Q9BV94, sequence (Q9BV94 whole entry, looked up): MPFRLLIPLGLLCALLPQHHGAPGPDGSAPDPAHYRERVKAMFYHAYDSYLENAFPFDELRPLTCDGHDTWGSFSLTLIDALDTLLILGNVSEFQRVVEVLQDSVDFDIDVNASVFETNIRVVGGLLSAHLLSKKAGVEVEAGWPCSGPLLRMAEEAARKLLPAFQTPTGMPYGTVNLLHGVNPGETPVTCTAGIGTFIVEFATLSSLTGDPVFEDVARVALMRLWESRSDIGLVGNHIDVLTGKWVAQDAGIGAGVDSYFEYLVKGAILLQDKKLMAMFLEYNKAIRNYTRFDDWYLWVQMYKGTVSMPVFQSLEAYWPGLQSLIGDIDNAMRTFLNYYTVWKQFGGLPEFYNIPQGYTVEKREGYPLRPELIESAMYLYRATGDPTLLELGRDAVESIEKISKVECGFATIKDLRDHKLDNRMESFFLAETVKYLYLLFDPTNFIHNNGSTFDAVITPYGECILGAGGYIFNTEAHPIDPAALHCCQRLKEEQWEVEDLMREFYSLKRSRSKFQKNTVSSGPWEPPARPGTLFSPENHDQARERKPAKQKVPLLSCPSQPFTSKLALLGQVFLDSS
inactive: [1] 0.194 | [2] 0.042 | [3] 0.013 | [4] -0.046 | [5] 0.012

CYP51A1 (UniProt Q16850)
UniProt Q16850, sequence (Q16850 whole entry, looked up): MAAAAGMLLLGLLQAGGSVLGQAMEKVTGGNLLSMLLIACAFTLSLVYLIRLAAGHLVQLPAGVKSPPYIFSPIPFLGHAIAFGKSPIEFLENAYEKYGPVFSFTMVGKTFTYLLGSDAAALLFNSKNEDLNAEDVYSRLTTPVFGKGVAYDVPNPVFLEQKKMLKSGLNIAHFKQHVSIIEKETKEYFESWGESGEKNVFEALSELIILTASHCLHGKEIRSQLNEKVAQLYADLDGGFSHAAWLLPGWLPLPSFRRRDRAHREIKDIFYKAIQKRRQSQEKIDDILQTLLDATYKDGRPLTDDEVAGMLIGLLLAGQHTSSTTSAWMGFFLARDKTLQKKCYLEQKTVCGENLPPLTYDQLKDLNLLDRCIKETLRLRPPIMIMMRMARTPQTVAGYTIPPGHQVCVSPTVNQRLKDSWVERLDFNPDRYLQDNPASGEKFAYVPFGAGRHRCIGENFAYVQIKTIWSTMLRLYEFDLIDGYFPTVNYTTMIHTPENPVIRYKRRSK
inactive: [1] -0.096 | [2] 0.055 | [3] -0.037 | [4] -0.01 | [5] -0.001

DNAJC19 (UniProt Q96DA6)
UniProt Q96DA6, sequence (Q96DA6 whole entry, looked up): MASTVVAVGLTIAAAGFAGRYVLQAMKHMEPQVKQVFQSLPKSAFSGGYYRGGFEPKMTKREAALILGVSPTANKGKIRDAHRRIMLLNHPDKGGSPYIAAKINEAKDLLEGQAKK
inactive: [1] 0.025 | [2] 0.021 | [3] 0.05 | [4] 0 | [5] -0.041

DHX40 (UniProt Q8IX18)
UniProt Q8IX18, sequence (Q8IX18 whole entry, looked up): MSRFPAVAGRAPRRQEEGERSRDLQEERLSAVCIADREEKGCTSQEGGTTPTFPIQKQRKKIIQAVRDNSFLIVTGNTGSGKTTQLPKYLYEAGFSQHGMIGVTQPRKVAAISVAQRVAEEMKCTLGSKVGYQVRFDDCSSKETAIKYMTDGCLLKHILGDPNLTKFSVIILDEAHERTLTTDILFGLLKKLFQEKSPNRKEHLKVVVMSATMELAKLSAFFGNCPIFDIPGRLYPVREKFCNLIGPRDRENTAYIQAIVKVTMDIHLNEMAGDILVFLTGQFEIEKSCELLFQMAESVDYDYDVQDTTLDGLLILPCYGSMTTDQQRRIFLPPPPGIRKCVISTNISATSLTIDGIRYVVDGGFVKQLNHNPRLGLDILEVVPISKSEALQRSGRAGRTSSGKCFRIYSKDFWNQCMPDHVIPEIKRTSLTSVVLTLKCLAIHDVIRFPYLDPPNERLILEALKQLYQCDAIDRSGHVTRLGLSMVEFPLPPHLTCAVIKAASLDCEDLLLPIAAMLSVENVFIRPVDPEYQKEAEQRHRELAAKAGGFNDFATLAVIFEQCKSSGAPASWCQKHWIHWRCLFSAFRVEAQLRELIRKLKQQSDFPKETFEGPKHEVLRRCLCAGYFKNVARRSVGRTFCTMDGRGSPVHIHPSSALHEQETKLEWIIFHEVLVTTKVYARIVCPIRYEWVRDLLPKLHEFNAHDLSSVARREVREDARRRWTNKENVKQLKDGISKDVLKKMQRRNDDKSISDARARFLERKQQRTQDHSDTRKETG
inactive: [1] 0.026 | [2] 0.101 | [3] 0.072 | [4] 0.093 | [5] -0.022

DAG1 (UniProt Q14118)
UniProt Q14118, sequence (Q14118 whole entry, looked up): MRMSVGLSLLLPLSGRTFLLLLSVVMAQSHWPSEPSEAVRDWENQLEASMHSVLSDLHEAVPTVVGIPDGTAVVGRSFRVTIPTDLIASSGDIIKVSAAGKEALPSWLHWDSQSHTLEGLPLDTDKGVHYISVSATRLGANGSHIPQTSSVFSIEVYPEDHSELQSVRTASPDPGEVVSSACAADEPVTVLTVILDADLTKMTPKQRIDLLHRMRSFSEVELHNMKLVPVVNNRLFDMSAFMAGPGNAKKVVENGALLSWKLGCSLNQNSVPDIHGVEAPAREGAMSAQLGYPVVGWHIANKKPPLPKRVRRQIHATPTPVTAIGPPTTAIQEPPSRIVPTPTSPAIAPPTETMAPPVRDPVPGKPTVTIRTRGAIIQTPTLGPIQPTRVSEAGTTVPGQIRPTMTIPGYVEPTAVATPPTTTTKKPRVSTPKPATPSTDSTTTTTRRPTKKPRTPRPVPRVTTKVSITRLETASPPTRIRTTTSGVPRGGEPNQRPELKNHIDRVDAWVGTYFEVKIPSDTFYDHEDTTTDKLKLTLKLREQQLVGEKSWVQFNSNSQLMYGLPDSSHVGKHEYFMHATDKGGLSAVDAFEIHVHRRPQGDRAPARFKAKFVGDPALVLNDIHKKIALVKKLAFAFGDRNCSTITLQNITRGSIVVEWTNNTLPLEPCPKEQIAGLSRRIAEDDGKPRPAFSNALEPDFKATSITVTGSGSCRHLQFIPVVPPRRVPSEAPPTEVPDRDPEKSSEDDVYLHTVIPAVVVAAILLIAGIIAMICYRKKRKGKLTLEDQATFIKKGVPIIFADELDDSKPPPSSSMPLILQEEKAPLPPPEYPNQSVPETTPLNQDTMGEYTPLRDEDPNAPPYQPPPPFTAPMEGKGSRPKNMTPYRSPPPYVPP
inactive: [1] -0.068 | [2] 0.074 | [3] 0.072 | [4] 0.016 | [5] 0.049

EOGT (UniProt Q5NDL2)
UniProt Q5NDL2, sequence (Q5NDL2 whole entry, looked up): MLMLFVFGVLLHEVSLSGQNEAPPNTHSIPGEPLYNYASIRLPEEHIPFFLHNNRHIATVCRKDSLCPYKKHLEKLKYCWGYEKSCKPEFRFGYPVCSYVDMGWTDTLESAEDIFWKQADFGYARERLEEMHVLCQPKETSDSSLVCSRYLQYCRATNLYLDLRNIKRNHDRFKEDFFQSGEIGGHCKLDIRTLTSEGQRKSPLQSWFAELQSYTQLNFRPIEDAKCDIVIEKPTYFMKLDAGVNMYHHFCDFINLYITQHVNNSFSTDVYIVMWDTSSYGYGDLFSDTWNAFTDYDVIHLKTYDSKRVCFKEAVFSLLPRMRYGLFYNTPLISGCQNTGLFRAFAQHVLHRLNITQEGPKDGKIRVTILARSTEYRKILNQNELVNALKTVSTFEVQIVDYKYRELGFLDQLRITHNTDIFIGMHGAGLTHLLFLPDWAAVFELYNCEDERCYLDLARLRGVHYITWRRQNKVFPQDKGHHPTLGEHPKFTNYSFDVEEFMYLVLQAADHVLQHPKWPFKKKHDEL
inactive: [1] 0.013 | [2] -0.074 | [3] 0.056 | [4] -0.032 | [5] 0.077

DNAH10 (UniProt Q8IVF4)
inactive: [1] 0.09 | [2] 0.103 | [3] 0.062 | [4] -0.131 | [5] 0.031
